Some test systems named below: HCT-15 colon; HT29 colon; SNB-75 CNS; SNB-19 CNS; U251 CNS; PC-3 prostate; SK-MEL-5 melanoma; UACC-62 melanoma; LOX IMVI melanoma; SK-MEL-28 melanoma; SK-MEL-2 melanoma; EKVX NSCLC; SN12C renal; UO-31 renal; TK-10 renal; ACHN renal; CAKI-1 renal; A498 renal; CCRF-CEM leukemia; MOLT-4 leukemia.
Holding throughout (assay): NCI-60 one-dose screen, 48 h (100 = growth as untreated, 0 = no growth, -100 = all killed)
Common to all, as to conditions: 10 µM unless noted

The structures appear in SMILES notation. Compounds without any hit were thinned out: in the full panel of roughly 83,000, 20% have a hit.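 Single-concentration screen, 48 h exposure, 96-well plates. Endpoint: percent growth. Below 10 = active.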 Values without a mark were called inactive. Activity calls are given as the source filed them.

In PubChem BioAssay (NCI) one finds growth data, which are given here for eight compounds.

With `COc1ccc(NC(=O)n2nc(/C=C\c3ccc(O)c(OC)c3)cc2/C=C\c2ccc(O)c(OC)c2)cc1`, the growth with HCT-15 colon is 13.2%; in the experiment with HT29 colon it was 31.3%; in the experiment on SNB-75 CNS it was 32.6%; in the experiment on SNB-19 CNS, 38.9%; in the experiment with U251 CNS it was 26%; in the experiment on PC-3 prostate, 28.4%. Moreover, the growth in the experiment with SK-MEL-5 melanoma was 9.04% (active); with UACC-62 melanoma, 25.5%; with LOX IMVI melanoma, 27.6%; in the experiment on SK-MEL-28 melanoma, 34.5%; with SK-MEL-2 melanoma, 21.4%; with EKVX NSCLC, 52.4%. Further, the growth in the experiment on SN12C renal is 31.4%; in the experiment on UO-31 renal, 22.7%; in the experiment on TK-10 renal, 63.8%; with ACHN renal, 26%; with CAKI-1 renal, 38.1%; in the experiment on A498 renal it was 82.5%. The growth was 11.8% with CCRF-CEM leukemia and 12.2% in the experiment on MOLT-4 leukemia.
`CC(C)n1cnc2c(Nc3cccc(Cl)c3)nc(N[C@H]3CCCC[C@@H]3N)nc21`: the growth with HCT-15 colon is 58.1%; in the experiment on HT29 colon, 11.3%; with SNB-75 CNS, 32.8%; with SNB-19 CNS, 59.7%; in the experiment on U251 CNS, 57.3%; in the experiment on PC-3 prostate it was 54.3%. Besides, the growth in the experiment on SK-MEL-5 melanoma was 53.3%; in the experiment on UACC-62 melanoma, 68.3%; in the experiment on LOX IMVI melanoma, 45.2%; in the experiment with SK-MEL-28 melanoma it was 61.7%; in the experiment with SK-MEL-2 melanoma, 78.3%; with EKVX NSCLC, 54.1%. In addition, the growth in the experiment on SN12C renal is 50.6%; in the experiment on UO-31 renal it was 31.7%; in the experiment on TK-10 renal, 67.4%; in the experiment with ACHN renal, 29.9%; with CAKI-1 renal, 49.5%; in the experiment with A498 renal, 94.9%. Also, the growth in the experiment on CCRF-CEM leukemia was 66.6%; in the experiment on MOLT-4 leukemia, 7.51% (active).
Take `Oc1c(I)cc(I)cc1CNCCCN(Cc1ccccn1)Cc1ccccn1`: the growth with HCT-15 colon was -37.7% (active); in the experiment with HT29 colon it was -12.9% (active); in the experiment on SNB-75 CNS it was -89% (active); with SNB-19 CNS, 2.67% (active); with U251 CNS, -12.9% (active); in the experiment on PC-3 prostate, -55.5% (active). Moreover, the growth was -96.9% (active) in the experiment on SK-MEL-5 melanoma; -55.5% (active) in the experiment on UACC-62 melanoma; -91.7% (active) in the experiment on LOX IMVI melanoma; -33.8% (active) in the experiment with SK-MEL-28 melanoma; -30.9% (active) in the experiment on SK-MEL-2 melanoma; -85.6% (active) in the experiment with EKVX NSCLC. Besides, the growth with SN12C renal was -50.1% (active); with UO-31 renal it was -100% (active); in the experiment with TK-10 renal it was -78.5% (active); in the experiment on ACHN renal, -100% (active); in the experiment on CAKI-1 renal, -96.1% (active); with A498 renal, -98.4% (active). In addition, the growth in the experiment on CCRF-CEM leukemia was 3.65% (active); in the experiment with MOLT-4 leukemia, -10.5% (active).
In the case of `COc1nc2ccc(C)cc2cc1-c1nc2c(cnn2-c2ccccc2)c(=O)[nH]1`, the growth with HCT-15 colon is 61.8%; in the experiment with HT29 colon, 48.3%; in the experiment with SNB-75 CNS, 87.2%; with SNB-19 CNS, 84%; in the experiment on U251 CNS, 82.6%; with PC-3 prostate, 65.9%. Further, the growth in the experiment with SK-MEL-5 melanoma is 76.9%; in the experiment with UACC-62 melanoma, 60.2%; in the experiment with LOX IMVI melanoma, 70.4%; in the experiment on SK-MEL-28 melanoma, 81.9%; in the experiment on SK-MEL-2 melanoma it was 60.5%; with EKVX NSCLC, 85.1%. Besides, the growth was 98.3% with SN12C renal; 69.4% in the experiment with UO-31 renal; 109% in the experiment with TK-10 renal; 94.3% in the experiment on ACHN renal; 86.9% with CAKI-1 renal; 72.7% with A498 renal. For the same compound, the growth in the experiment with CCRF-CEM leukemia was 79.4%; in the experiment on MOLT-4 leukemia it was 75.2%.
For `COc1ccc(C(=S)N2CCN(c3cccc(C)c3)CC2)cc1OC`, the growth is 44.5% with HCT-15 colon; 43.3% in the experiment with HT29 colon; 59.7% in the experiment with SNB-75 CNS; 78.5% in the experiment on SNB-19 CNS; 53.9% in the experiment with U251 CNS; 75.3% in the experiment with PC-3 prostate. The growth in the experiment on SK-MEL-5 melanoma was 60.2%; in the experiment on UACC-62 melanoma, 64%; in the experiment on LOX IMVI melanoma, 55.7%; in the experiment with SK-MEL-28 melanoma, 75.7%; with SK-MEL-2 melanoma it was 34%; in the experiment with EKVX NSCLC, 102%. The growth with SN12C renal is 75%; with UO-31 renal, 76%; in the experiment on TK-10 renal it was 92.7%; with ACHN renal, 79.7%; in the experiment on CAKI-1 renal, 62.5%; in the experiment on A498 renal, 86.4%. The growth in the experiment on CCRF-CEM leukemia was 74%; with MOLT-4 leukemia it was 54.8%.
For the compound `NCCNc1nc2ccccc2c2c(=O)c3cccc(F)c3sc12`, the growth in the experiment with HCT-15 colon is 36.5%; in the experiment with HT29 colon, 16.4%; in the experiment on SNB-75 CNS it was 88%; in the experiment with SNB-19 CNS, 56.8%; in the experiment on U251 CNS, 43.9%; with PC-3 prostate, 62.9%. The growth with SK-MEL-5 melanoma was 88.2%; with UACC-62 melanoma, 95.9%; in the experiment on LOX IMVI melanoma it was 46.6%; in the experiment on SK-MEL-28 melanoma, 106%; in the experiment on SK-MEL-2 melanoma it was 102%; with EKVX NSCLC it was 74.1%. Besides, the growth in the experiment with SN12C renal is 47.5%; in the experiment on UO-31 renal, 40.7%; with TK-10 renal it was 71.7%; with ACHN renal it was 34.2%; in the experiment with CAKI-1 renal it was 39.6%; in the experiment with A498 renal, 59.7%. Further, the growth in the experiment with CCRF-CEM leukemia is 34.5%; in the experiment on MOLT-4 leukemia it was 7.98% (active).
With `O=C1c2cccc3cccc(c23)C(=O)N1Nc1nc(N2CCOCC2)nc(N2CCN(c3ccccc3)CC2)n1`, the growth in the experiment on HCT-15 colon was 33.7%; in the experiment with HT29 colon it was 24.3%; in the experiment with SNB-75 CNS, 21.4%; in the experiment on SNB-19 CNS it was 45.6%; with U251 CNS, 59.3%; with PC-3 prostate, 43.4%. Besides, the growth in the experiment on SK-MEL-5 melanoma is 4.98% (active); in the experiment on UACC-62 melanoma, 32.2%; with LOX IMVI melanoma, 39.2%; in the experiment on SK-MEL-28 melanoma, 52.5%; in the experiment on SK-MEL-2 melanoma it was 59.9%; with EKVX NSCLC, 50%. Besides, the growth was 64.8% in the experiment on SN12C renal; 29.9% in the experiment with UO-31 renal; 96% with TK-10 renal; 41.2% with ACHN renal; 41.2% in the experiment on CAKI-1 renal; -3.12% (active) in the experiment on A498 renal. Further, the results for the growth in the experiment with CCRF-CEM leukemia and with MOLT-4 leukemia were 56.9% and 42%, respectively.
In the case of `Cc1nc(/N=C(\N)NC(=O)Nc2ccccc2Cl)sc1C`, the growth in the experiment on HCT-15 colon is 30.1%; in the experiment with HT29 colon, 18%; in the experiment with SNB-75 CNS, -29.2% (active); in the experiment on SNB-19 CNS, 44.2%; with U251 CNS, 29.2%; in the experiment on PC-3 prostate it was 33.1%. Besides, the growth was 32.6% in the experiment with SK-MEL-5 melanoma; 45.7% in the experiment on UACC-62 melanoma; 43.3% in the experiment on LOX IMVI melanoma; 63.2% in the experiment on SK-MEL-28 melanoma; 45.6% with SK-MEL-2 melanoma; 48.7% in the experiment with EKVX NSCLC. The growth in the experiment on SN12C renal is 42.7%; in the experiment on UO-31 renal it was 58.1%; in the experiment with TK-10 renal, 70.7%; in the experiment on ACHN renal, 52.3%; in the experiment with CAKI-1 renal, 30.9%; with A498 renal, -15.9% (active). In addition, the growth with CCRF-CEM leukemia was 16.4%; in the experiment with MOLT-4 leukemia it was 43.6%.
